Data on 26 compounds can be found in PubChem BioAssay AID651604 (The Scripps Research Institute Molecular Screening Center, 2012).

The term inhibition denotes the share of the control response that was lost under treatment.

Screen size: about 1,500 compounds; about 1,400 (93%) were called active. Rule as the data show it: active = inhibition above about 9.5%; inactive = the rest. So high a share suggests a set chosen from earlier hits. These entries were drawn from the full list.

The nature of this experiment: binders of control antibody PGV04, counter-screen for PG9 antibody binder project, biochemical, TR-FRET, distinct HIV envelope site (AID 651604). To be noted: TR-FRET PGV04 antibody-gp120 binding, at 6.7 µM, active compounds read high. A general note: Counterscreens check selectivity or assay interference.
As for `CCOC(=O)c1c(C)[nH]c(C(=O)OCC(=O)c2ccc(OC)cc2OC)c1C`, the inhibition is 54.4% (active).

On to `CCn1c(SCC(=O)Nc2cccc(F)c2)nnc1-c1cc2cc(Br)ccc2o1`, for which the inhibition was 58.4% (active).

Take `O=C1C(=O)N(CCN2CCOCC2)C(c2cccc(Cl)c2)/C1=C(/O)c1ccc2c(c1)OCO2` (stereo unspecified): the inhibition was 42.7% (active).

For `COc1ccc(CC(=O)Nc2ccc(-c3nnc(-c4ccccc4)o3)cc2)cc1`, the inhibition was 24.6% (active).

On to `O=C(O)CCCCCNc1ncnc2ccc(Br)cc12`, for which the inhibition is 30.4% (active).

As to `Cc1cc2c(cc1C)N1C(=O)c3cc4ccccc4cc3NC(=O)C1C(=O)N2` (stereo unspecified), the inhibition was 17% (active).

Take `CC(=O)c1cc(C#N)c(SCC(=O)Nc2nccs2)nc1C`: the inhibition is 51.4% (active).

Regarding `Fc1cc(F)c2nc(Nc3nc4c(F)cccc4s3)sc2c1`, the inhibition was 15.5% (active).

Consider `CC(=O)c1sc(NC(=O)CCCOc2ccccc2C)nc1C`, for which the inhibition is 29.6% (active).

Regarding `Cc1ccc(-n2ncc3c(=O)n(-c4ccc(C)c(C)c4)c(-c4ccco4)nc32)cc1`, the inhibition is 11.9% (active).

Take `CC(=O)c1sc2nc(SCC(=O)N3CCCCC3)[nH]c(=O)c2c1C`: the inhibition was 32.7% (active).

Consider `COc1ccc(-c2c(C)nn3c(N4CCC(C(=O)N5CCCCC5)CC4)cc(C)nc23)cc1OC`, for which the inhibition was 12.2% (active).

Turning to `Cc1nc2cc(NC(=O)CSc3nc4c(C)cccc4cc3C#N)ccc2s1`, the inhibition was 59.1% (active).

As to `O=C(Nc1cccc(S(=O)(=O)Nc2ccc(Cl)cc2)c1)c1ccc2c(c1)OCCO2`, the inhibition is 34.2% (active).

Regarding `O=C(Nc1c(Br)cc2c(c1Br)Cc1cc([N+](=O)[O-])ccc1-2)C(Cl)Cl`, the inhibition is 79.2% (active).

On to `COC(=O)C1=C(C)N(Cc2ccccc2C(F)(F)F)C(=NCc2ccc(OC)cc2)NC1c1cccc(C(F)(F)F)c1` (stereo unspecified), for which the inhibition is 6.34% (inactive).

Consider `CCOc1ccc(C(=O)COC(=O)c2ccc(-n3cnnn3)cc2)cc1`, for which the inhibition was 34% (active).

Take `O=C(C1=C(O)C(=O)N(Cc2ccccc2)C1c1ccco1)c1ccco1` (stereo unspecified): the inhibition is 39.4% (active).

Turning to `Cc1nc2nc(SCC(=O)c3ccccc3)[nH]c2cc1Br`, the inhibition is 46.9% (active).

Turning to `COc1ccc(CCNC(=O)CSc2nc(-c3ccc(OC)c(OC)c3)ccc2C#N)cc1`, the inhibition was 38.1% (active).

In the case of `CCn1nnc2cc(C(=O)Nc3ccc(C(=O)OC(C)C)cc3)ccc21`, the inhibition was 37% (active).

On to `Cc1cc(Br)ccc1NC(=O)c1sc2ncn(CC(=O)N3CCN(c4ccccn4)CC3)c(=O)c2c1C`, for which the inhibition is 15.6% (active).

`C=CCn1c(=NC(=O)c2cccs2)sc2cc(NC(C)=O)ccc21`: the inhibition is 12.5% (active).

For the compound `Cc1c(-c2ccccc2)nc(N)c(C#N)c1-c1cccs1`, the inhibition was 27.9% (active).

On to `CCCc1nc(SCC(=O)Nc2ccc(S(=O)(=O)N(C)C)cc2)c2ccccc2n1`, for which the inhibition is 41% (active).

On to `Cc1cccc(Nc2nc3c(S(=O)(=O)c4ccccc4)nnn3c3ccccc23)c1C`, for which the inhibition was 34.2% (active).
